Source: PubChem BioAssay AID504375 (National Center for Advancing Translational Sciences (NCATS), 2011)
The campaign covered roughly 1,600 compounds. About 25 (2%) were called active. Not shown: some 7% with an inconclusive outcome. The entries come from a sample that favours actives as a whole. Unmarked numbers belong to inactive results. The call rests on the fitted dose curve; in most records, active means well fitted inhibition curve with a large enough effect; inconclusive means small, poorly fitted or top-dose-only effect, or effect the other way; inactive means no such curve, though single readings can be large or run the other way.

What follows are molecules tested against Runt-related transcription factor 1 (Homo sapiens) + Core-binding factor subunit beta (Homo sapiens) (UniProt Q01196+Q13951) (assay: qHTS Assay for Compounds Blocking the Interaction Between CBF-beta and RUNX1 for the Treatment of Acute Myeloid Leukemia: Hit Validation with Orthogonal Assay). Conditions: CBFbeta-RUNX1 binding orthogonal assay, biochemical; series mostly up to 41 µM; activity change, negative = inhibition: at the top concentration.
Runt-related transcription factor 1 (Homo sapiens) + Core-binding factor subunit beta (Homo sapiens), sequence (Q01196 whole entry, looked up): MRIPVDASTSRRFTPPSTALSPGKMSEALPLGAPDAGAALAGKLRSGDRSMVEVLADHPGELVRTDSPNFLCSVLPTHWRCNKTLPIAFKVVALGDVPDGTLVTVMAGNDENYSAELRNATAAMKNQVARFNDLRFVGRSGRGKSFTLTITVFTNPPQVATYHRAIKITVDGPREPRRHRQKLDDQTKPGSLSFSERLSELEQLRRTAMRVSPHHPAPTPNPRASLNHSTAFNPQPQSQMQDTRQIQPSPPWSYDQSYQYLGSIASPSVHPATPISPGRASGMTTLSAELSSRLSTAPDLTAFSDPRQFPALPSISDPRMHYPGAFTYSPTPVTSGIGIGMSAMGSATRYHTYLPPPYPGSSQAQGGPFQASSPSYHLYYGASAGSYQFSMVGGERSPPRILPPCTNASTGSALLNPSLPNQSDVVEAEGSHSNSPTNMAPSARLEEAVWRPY
Runt-related transcription factor 1 (Homo sapiens) + Core-binding factor subunit beta (Homo sapiens), sequence (Q13951 whole entry, looked up): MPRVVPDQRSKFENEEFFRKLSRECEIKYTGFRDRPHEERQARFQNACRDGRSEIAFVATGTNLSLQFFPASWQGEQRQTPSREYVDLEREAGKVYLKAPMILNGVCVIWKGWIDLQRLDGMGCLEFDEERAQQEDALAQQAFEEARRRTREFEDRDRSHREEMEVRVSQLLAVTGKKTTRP
Description: NIH Chemical Genomics Center [NCGC]
NIH Molecular Libraries Probe Production centers Network [MLPCN]
Assay Submitter (PI): Paul Liu
Core Binding Factor (CBF) abnormalities are associated with 20-25% of all acute myeloid leukemias (AML), of which 5-10% are further sub classified as acute myelomonocytic leukemia with eosinophilia, also known as M4Eo in the FAB classification scheme. This subtype of leukemia is usually associated with chromosome 16 inversion (p13:q22). Chromosome 16 inversion results in formation of the fusion oncogene CBFB-MYH11, which encodes the fusion protein CBF-beta-SMMHC.
It has been hypothesized that the interference of CBF-beta and RUNX1 binding could have therapeutic implications for patients with CBF mediated leukemias. We developed a CBF-beta and RUNX1 binding assay in AlphaScreenTM format and optimized it for high throughput screening to search for inhibitors. The goal of this project is to screen MLPCN's compound collection (MLSMR) for identifying the inhibitors of the interaction between CBF-beta and RUNX1 proteins as research probes. If these probes work well in the animal models, the ultimate goal of this project is to development a new drug treatment for this disease.
This assay can not be used to assess how apparent inhibitors interfere with protein binding, and whether inhibitors specifically bind to either protein. Disruption of this protein-protein interaction, through any mechanism, is the intended target activity.
The present data set was run to confirm the activity of hits from the primary screen using an orthogonal assay technology for measuring protein-protein interaction disruption.
A TR-FRET (time resolved fluorescence resonance energy transfer) assay was performed using the same assay buffer, protein concentrations and incubation times as described previously in the AlphaScreen assay, except that terbium (Tb+) labeled anti-his-antibody and XL665 linked streptavidin were used to capture the binding signal. The Tb+ labeled anti-his-antibody captures His(6)-CBF and XL665 linked streptavidin binds to biotin-RUNX1. The binding of RUNX1 to CBFbrings Tb+ and XL665 to proximity resulting in a TR-FRET signal. Briefly, in a white 384-well plate, 10 µl/well of mixture of biotin-RUNX1 and His(6)-CBFwere incubated with 10 µl/well buffer (positive control) or 10 µl/well compounds (negative control) for 20 min followed by an addition of 10 µl/well of Tb+ labeled anti-his(6)-antibody and XL665 linked streptavidin. After 90 min of incubation in the dark, the assay plate was measured in the Envision plate reader using TR-FRET detection mode. For the 1536-well plate format, 3 µl/well mixture of biotin-RUNX1 and His(6)-CBF (30 nM per protein) was incubated with 23 nl/well compound (dissolved in 100% DMSO) or the equivalent DMSO concentration (positive control) for 30 min followed by the addition of 1 µl/well of 0.44 ng Tb+ labeled anti-his(6)-antibody and 5 nM streptavodin-XL665. After 90 min of incubation, the assay plate was measured in the Envision plate reader.
The TR-FRET assay for detecting interaction between HIV-I Tat and […] was similarly performed with the recombinant full-length HIV-I Tat CLADE B and HIV-I Tat Biotin conjugated proteins supplied by Diatheva (Fano, Italy). Briefly, the His-CBF and Biotin-RUNX1 complex at a working concentration of 83.3 nM per protein were pre-incubated in assay buffer for 10 minutes on ice. Then HIV-I Tat or unlabeled CBF were added to reach final concentrations (Supplementary Figure 4b) and incubated for 5 minutes. Finally anti-His antibody and streptavidin-XL665 at a final concentration of 2.2 ng and 5 nM, respectively, were added to the plate, which was incubated for 1 hr prior to reading on the PerkinElmer Envision plate reader.
Keywords: MLSMR, MLPCN, NIH Roadmap, qHTS, NCGC, Core binding factor, CBF, CBF-beta, Acute myeloid leukemia
On the % scale 0 is the no-effect control and ±100 the full control effect; potency means the concentration at half of the fitted maximal effect.

Structure (SMILES)	Potency	activity change, negative = inhibition
CC(=O)N1CCCC1(C(=O)O)c1ccccc1 (stereo not given)	–	3.9%
O=C(/C=C/c1cn(CC(O)CN2CCCCC2)c2ccccc12)c1ccccc1 (stereo not given)	–	7.34%
COc1ccc2[nH]c(C(=O)N3CCCN(Cc4ccc(F)cc4)CC3)cc2c1	–	13.2%
N[C@H](Cc1ccc(O)c(O)c1)C(=O)O	7080 nM (active)	–
Cc1cc(-c2ccccc2C(=O)Nc2ccccc2O)on1	–	-2.53%
CCCCCc1ccc(S(=O)(=O)Nc2cc(C)ccn2)cc1	–	-8.73%
CCC(=O)Nc1cccc(C(=O)OC)c1	–	1.37%
COCCn1c(-c2ccc(Br)cc2)nc2oc3cc(OC)ccc3c(=O)c2c1=O	–	13.3%
CC(C)(C)C(=O)Nc1ccccc1C(=O)NCc1cccnc1	–	7.35%
CCC(C)NC(=O)CC(C)C (stereo not given)	–	0.673%
O=S(=O)(c1ccc(F)cc1F)N1CCCN(c2ccc(C(F)(F)F)cn2)CC1	–	5.71%
COCc1cc(=O)n2[nH]c(C(C)(C)C)cc2n1	–	-2.01%
COC(=O)/C(=C\Nc1ccc(Oc2ccc(F)cc2F)nc1)NC(=O)c1ccccc1	–	8.42%
Cc1ccc(OCC(=O)N(Cc2ccc(N(C)C)cc2)C2CCS(=O)(=O)C2)cc1C (stereo not given)	–	10.2%
CCOC(=O)c1cn2nc(Oc3ccc(C(=O)OC)cc3)ccc2n1	–	-15.3%
CCCc1cc(=O)oc2c(CN(CC)CC)c(O)c(Cl)cc12	–	19.6%
CC(=O)c1sccc1NC(=O)c1ccccc1C(=O)O	–	3.8%
CC(C)(C)c1ccc(C(=O)Cn2nc(C(=O)O)c3ccccc3c2=O)cc1	–	3.83%
Cc1nn(C)c(=O)c(N)c1-c1cc(-c2ccc(Cl)c(Cl)c2)n[nH]1	–	9.21%
CCOc1ccc(/C(C)=N/NC(=O)Cn2nc([N+](=O)[O-])cc2C)cc1	–	2.61%
Cc1c2c(c(O)c3c(O)cccc13)C(=O)O[C@H]2C1C(N(C)C)C(O)=C(C(N)=O)C(=O)[C@H]1O (stereo not given in full)	2240 nM (active)	–
C(=C\c1nccc2c1[nH]c1ccccc12)/c1ccccc1	–	10.1%
O=C(OCC1OC(OC(=O)c2cc(O)c(O)c(OC(=O)c3cc(O)c(O)c(O)c3)c2)[C@@H](OC(=O)c2cc(O)c(O)c(OC(=O)c3cc(O)c(O)c(O)c3)c2)C(OC(=O)c2cc(O)c(O)c(OC(=O)c3cc(O)c(O)c(O)c3)c2)C1OC(=O)c1cc(O)c(O)c(OC(=O)c2cc(O)c(O)c(O)c2)c1)c1cc(O)c(O)c(OC(=O)c2cc(O)c(O)c(O)c2)c1 (stereo not given in full)	10000 nM (active)	–
Brc1ccc(C2=Nn3c(Cn4nnc5ccccc54)nnc3SC2)cc1	–	-8.99%
CN(C)c1ccc(NC(=O)Nc2csc3ccccc23)cc1	–	-4.5%
CC(C)Nc1cc(C(C)(C)C)nc2c(-c3ccccc3)cnn12	–	4.12%
COC(=O)c1ccccc1N=Nc1c(C)noc1C	–	12.7%
O=C(NN1C(=O)C2CCCCC2C1=O)c1ccco1 (stereo not given)	–	-0.159%

Structure (SMILES)	Potency	activity change, negative = inhibition
CCOc1nsc(OCC)n1	–	8.39%
CC(C)(O)P(=O)(O)CCc1ccccc1	–	15.2%
O=C(O)C1CC(c2ccccc2)=Nc2ccccc2S1 (stereo not given)	–	-10.5%
Oc1ccccc1/C=N/Nc1nn[nH]n1	–	6.96%
NC(Cc1ccc(O)c(O)c1)C(=O)O (stereo not given)	891 nM (active)	–
Cc1ccc(-n2ncc(-c3nn[nH]n3)c2N)cc1	–	4.84%
CN(C)c1cccc(N(C)C)c1CNC(=O)C(C)(C)C	–	1.48%
c1ccc(-c2n[nH]c(-c3ccccn3)n2)nc1	–	-1.29% [at 82.4 µM]
C/C(=N\Nc1cccc(Cl)c1)C1(C)N(O)C(C)(C)C(c2ccco2)=[N+]1[O-] (stereo not given)	–	18.1%
O=C(O)C[C@@H]1C(=O)O[C@@H]2C(COC(=O)c3cc(O)c(O)c(O)c3)O[C@@H](OC(=O)c3cc(O)c(O)c(O)c3)[C@@H](OC(=O)c3cc(O)c(O)c4c3[C@H]1[C@H](O)C(=O)O4)[C@H]2OC(=O)c1cc(O)c(O)c(O)c1 (stereo not given in full)	89.1 nM (active)	–
Cc1cccn(Cc2c(F)cccc2Cl)c1=O	–	-6.17%
O=C(NC(=S)NNC(=O)c1ccccc1O)c1ccco1	3160 nM (active)	–
Cn1cccc1/C=C1\SC(=S)N(NC(=O)c2ccc(F)cc2)C1=O	–	33.1%
O=c1c(O)cccc2cc(O)c(O)c(O)c12	1260 nM (active)	–
NS(=O)(=O)c1ccc(Sc2ccccn2)c([N+](=O)[O-])c1	–	54.9%
Cc1onc(-c2ccccc2)c1C(=O)NNC(=S)NC(=O)c1ccc2c(c1)OCO2	–	0.0734%
CCCCc1c(C)nc(N2CCCC2)[nH]c1=O	–	0.526%
Oc1cccc(O)c1O	888 nM (active)	–
Cc1[nH]c(=O)[nH]c1C(=O)CCCCC(=O)OCC(=O)Nc1ccccn1	44.7 nM (active)	–
CCC(C)c1ccc(OCc2ccc(C(=O)OC)o2)cc1 (stereo not given)	–	5.36%
CC(=O)Oc1ccc(C(=O)Nc2cccc(-c3nnc(-c4ccco4)o3)c2)cc1	–	-5.88%
CSc1cccc(NC(=O)Nc2ccccc2C(N)=O)c1	–	3.24%
COc1ccccc1N1C(=O)[C@@H]2[C@H](C1=O)[C@H](C(=O)c1ccc(OC(C)=O)cc1)N1N=CC=C[C@@H]21	–	21.1%
O=C(CCl)NC1(C(F)(F)F)C(=O)Nc2c1c(=O)[nH]c(=O)n2-c1ccccc1 (stereo not given)	–	-7.72%
CCNC(=S)Nc1ccc(NC(=O)c2ccccc2O)cc1	–	16.3%
Cc1nn(Cc2ccccc2)c(C)c1/C=N/NC(=O)c1ccncc1	–	2.97%
O=C1COc2cccnc2N1	–	-2.97%
